TDP1 cell noCPT: qHTS for Inhibitors of human tyrosyl-DNA phosphodiesterase 1 (TDP1): qHTS in cells in absence of CPT; 420,000 tested, 15% active; Potency, µM (highest dose often 46.2 µM), inactives show at the highest dose activity change, negative = growth inhibition, hits mostly inhibitors; DT40 Tdp1-/- hTDP1 cells, no CPT, ATP luminescence, 48 h; note: potency is the fitted concentration of half-maximal effect; % is set by controls: 0 for no effect and ±100 for the full control effect; nearly all actives have a fitted effect of over 55% in size
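Cells were dispensed at 400 per well, compounds added by pin tool, plates incubated ≥48 hr at 37 °C, then CellTiter-Glo added for 30 min at room temperature before luminescence reading. Line: DT40 Tdp1-/- complemented with hTDP1; camptothecin omitted.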
DRD3 antagonist: blocks the human D3 dopamine receptor | P35462 | D3R cells, DiscoveRx beta-arrestin luminescence, antagonist mode; hits give low values | max response, negative = inhibition, % | 360,000 tested, 2.5% active | AID 652054; in the data active = max response below about -50%; inconclusive = no clear call, values can overlap the other calls; note: % is set by controls: 0 for no effect and ±100 for the full control effect
Target sequence (P35462 whole entry, looked up): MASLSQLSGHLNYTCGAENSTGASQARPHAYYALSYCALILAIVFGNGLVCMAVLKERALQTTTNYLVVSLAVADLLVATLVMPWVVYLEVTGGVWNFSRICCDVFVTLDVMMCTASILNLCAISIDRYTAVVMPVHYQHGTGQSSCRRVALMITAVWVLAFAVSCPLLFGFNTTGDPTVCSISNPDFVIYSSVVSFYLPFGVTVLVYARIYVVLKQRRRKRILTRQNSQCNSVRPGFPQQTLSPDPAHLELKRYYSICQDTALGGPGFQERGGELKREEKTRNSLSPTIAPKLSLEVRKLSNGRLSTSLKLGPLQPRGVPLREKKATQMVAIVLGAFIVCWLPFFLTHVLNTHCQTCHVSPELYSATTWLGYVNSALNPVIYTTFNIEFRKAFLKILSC
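Cells plated overnight at 1500 cells/well, then exposed to library compounds with dopamine controls for 90 minutes at 37 degrees C. DiscoveRx reagent added for 30–60 minutes at room temperature; luminescence read, quantitative HTS format.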
ClpP mod: qHTS Assay for Activators of ClpP; Potency, µM (series often up to 57.5 µM), for the others: at the highest dose activity change, negative = active; ATP-dependent Clp protease proteolytic subunit (Bacillus subtilis (strain 168)), P80244; 340,000 tested, 1.9% active; purified B. subtilis ClpP, FRET peptide cleavage, 20 min; active = well fitted falling curve with a large enough effect; inconclusive = small, poorly fitted or top-dose-only effect; inactive = no such curve, though single readings can be large or run the other way; note: potency is the fitted concentration of half-maximal effect; the source files actives as falling curves though it sought activators and does not explain the sign; nearly all actives have a fitted effect of over 65% in size
Target sequence (P80244 whole entry, looked up): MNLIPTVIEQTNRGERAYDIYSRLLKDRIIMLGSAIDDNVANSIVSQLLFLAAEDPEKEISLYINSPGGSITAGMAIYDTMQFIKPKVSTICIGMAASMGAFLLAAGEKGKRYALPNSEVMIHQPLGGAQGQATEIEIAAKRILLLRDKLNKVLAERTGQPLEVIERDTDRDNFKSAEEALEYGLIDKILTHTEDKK
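FRET quenching reversal measured ClpP activation: 10 microg/mL B. subtilis ClpP at pH 8 with the FRET-FV decapeptide, read at 430 nm after 320 nm excitation. The 20-min minus 0-min signal was scaled between DMSO/no-enzyme wells and ADEP (5.8 microM final).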
TDP1 cell CPT: growth inhibition of DT40 Tdp1-/-;hTDP1 cells with camptothecin (screen for TDP1 inhibitors) | chicken DT40 Tdp1-/-;hTDP1 cells + 20 nM CPT, ATP luminescence, 48 h | Potency, µM (doses to about 46.2 µM), inactives show top-dose activity change, negative = growth inhibition, actives largely listed as inhibitors | 420,000 tested, 12% active | AID 686979; note: potency is the fitted concentration of half-maximal effect; % is set by controls: 0 for no effect and ±100 for the full control effect; nearly all actives have a fitted effect of over 55% in size
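Chicken DT40 Tdp1-/- cells complemented with human TDP1, 400 cells/well, exposed to compounds plus 20 nM camptothecin for at least 48 h at 37 C; viability read as ATP content by CellTiter-Glo luminescence.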
IL-1B inflam inh: blocks inflammasome-driven IL-1 beta release. activity change, % at 57.5 µM. THP-1 LPS/ATP IL-1B secretion, AlphaLISA, 16 h; hits give low values. AID 743279. 360,000 tested, 4.7% active; in the data active = activity change below about -50%; inconclusive = mostly about -30% to -49%; note: % is set by controls: 0 for no effect and ±100 for the full control effect
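Secreted IL-1B measured by AlphaLISA bead assay after 16 h compound exposure of THP-1 cells; compounds (final up to 57.5 uM) added 1 h before LPS (250 ng/mL) and ATP (1.25 mM) stimulation; lower signal means less secretion.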
DRD3 agonist: activates the human D3 dopamine receptor; P35462; D3R DiscoveRx beta-arrestin cells, luminescence, 90 min; max activation, %; 410,000 tested, 0.58% active; AID 652048; in the data active = max activation above about 30%; note: 0% is about no effect
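Agonist mode: compounds and dopamine controls were applied to plated cells for 90 min at 37 degrees C after an overnight attachment at 1500 cells/well. Luminescent read-out followed 30 - 60 minutes at room temperature with DiscoveRx detection reagent.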
* hit, by the source's call; ? = inconclusive; / = no result given; [ ] = another dose, or the depositor's remark. Hits are enriched below; roughly 21% of the tested compounds scored in any of these assays. Unless noted, calls come from the whole dose curve; as a rule, active = well fitted inhibition curve with a large enough effect; inconclusive = small, poorly fitted or top-dose-only effect; inactive = flat fitted curve, though single readings scatter.

SMILES	TDP1 cell noCPT	DRD3 antagonist	ClpP mod	TDP1 cell CPT	IL-1B inflam inh	DRD3 agonist
CCOC(=O)C1CCN(S(=O)(=O)CCNC(=O)c2ccccc2)CC1	-2%	11	/	15%	?	6
CCC1=NN(C(=O)C(=O)NCCc2ccccc2)C(O)(C(F)(F)F)C1 (configuration not stated)	-12%	-65*	1%	8%	14	-16
Cc1cc(C)c2c(n1)NCCC2	-1%	/	4%	-3%	/	/
CCn1cc(C(=O)N2CCN(c3cccc(Cl)c3)CC2)c(=O)c2cc(S(=O)(=O)N3CCOCC3)ccc21	-18%	/	-2%	12%	/	-12
Cc1cc(C)cc(-c2nnc(SCC(=O)c3c(N)n(C4CC4)c(=O)[nH]c3=O)o2)c1	-11%	2	-2%	-4%	3	7
O=C(CSc1ccc(Cl)cc1)NNC(=O)c1cccnc1	-8%	0	-8%	-2%	14	-12
CC(=O)O[C@]1(C)CC[C@]23CC1C(C)(C)C2CC[C@@H]3C (some centres not stated)	15%	/	/	-7%	/	/
COC(=O)c1nn(-c2ccc3c(c2)CCN3C(C)=O)cc1O	?	-20	7.1µM*	?	-21	-2
CCN(c1nc(N)c(C(=O)N=C(N)N)nc1Cl)C(C)C	7.3µM*	10	-7%	21µM*	-3	-35
Cc1cc(C)cc(NC(=O)CNC(c2ccccc2)c2ccccc2)c1	10µM*	2	/	?	-6	-11
CSc1ccc(CCNC(=O)C(C)n2nc(C)c3sc4ccccc4c3c2=O)cc1 (configuration not stated)	?	/	-1%	?	/	-7
O=C(NC(=S)Nc1cc(C(F)(F)F)ccc1N1CCOCC1)c1ccco1	?	9	/	?	?	5
Cc1cccc(N(Cc2ccccc2)C(=O)c2cccc(S(=O)(=O)N3CC(C)OC(C)C3)c2)c1 (configuration not stated)	10µM*	-12	-5%	12µM*	6	-3
COc1ccc(Br)cc1-c1nc2c(c(=O)[nH]c(=O)n2Cc2ccccc2)n1C	?	8	/	8%	33	16
O=C(N/N=C/c1c[nH]c2ccccc12)c1ccn[nH]1	2%	-10	-3%	-3%	32	15
CCC(C)C(N)C(=O)N1CCCC1C(=O)NC(C(=O)O)C(C)CC (configuration not stated)	1%	3	0%	0%	0	17
CCN(c1cccc(C)c1)S(=O)(=O)c1ccc2c(c1)CCN2C(C)=O	16µM*	8	0%	?	16	1
CCOc1ccc(NC(=O)CC2C(=O)N(c3cccc(C)c3)C(=O)N2Cc2cccs2)cc1 (configuration not stated)	21µM*	/	0%	?	/	5
CCOc1ccc(-n2ccnc(SCC(=O)NCc3cccc(OC)c3)c2=O)cc1	23µM*	-60*	-11%	18µM*	-11	-17
COc1cc(CN2CC(=O)N(c3ccccc3Cl)C2=S)cc(OC)c1OC	?	45	3%	18µM*	-14	18
C[C@H]1COC(=O)[C@H](CC(=O)OC(C)(C)C)C/C=C\C[C@H](CC(=O)N(CCO)Cc2ccccc2)C(=O)N1	-10%	32	2%	-10%	11	3
Cc1nn(Cc2ccccc2)c(C)c1NC(=O)CCCn1nc(C)c([N+](=O)[O-])c1C	1%	-6	28µM*	-6%	-3	-1
COc1ccc(OC)c(S(=O)(=O)Nc2cc3c(cc2C)n(C)c(=O)c(=O)n3C)c1	-25%	/	0%	-14%	/	6
CCC1CN(C(=O)Nc2ccccc2C(F)(F)F)c2ccccc2S1 (configuration not stated)	3%	/	-1%	-10%	/	-19
O=C(OCCOc1cccc(Cl)c1)c1cc(S(=O)(=O)N2CCOCC2)ccc1F	?	9	0%	?	-9	9
SMILES	TDP1 cell noCPT	DRD3 antagonist	ClpP mod	TDP1 cell CPT	IL-1B inflam inh	DRD3 agonist
CCCN(CCC)C(=O)CSc1nc2ccccc2c(=O)n1C1CCCC1	13µM*	6	1%	13µM*	0	14
Cc1ccc2c(c1)COc1c3ccc(C(=O)NC(C)C)cc3nn1-2	10µM*	11	3%	?	-2	2
CSc1ccccc1OCc1cc(C(=O)N2CCc3[nH]cnc3C2c2ccccn2)no1 (configuration not stated)	2.9µM*	-20	-4%	-14%	-15	-16
COc1cccc(Cn2c(CNC(=O)C(C)C)nc3cccnc32)c1	13%	/	-5%	-10%	/	-2
CC(C)(C)c1ccc(-n2ncc3c2CCCC3NC(=O)CCN2CCCC2=O)cc1 (configuration not stated)	2.1µM*	18	-1%	6.5µM*	18	2
COc1cc2c(cc1O)C(Cc1ccc(O)cc1)[N+](C)([O-])CC2 (configuration not stated)	-4%	-22	-9%	-19%	5	-28
COc1ccc(-c2noc(-c3ccc(NCCc4ccccc4)c([N+](=O)[O-])c3)n2)cc1OC	-20%	/	0%	-18%	/	4
CN1CCN(C(=O)CCN2C(=O)/C(=C\c3ccc(Cl)cc3)SC2=S)CC1	?	-12	-1%	18µM*	-22	-8
Cc1ccccc1CSc1nnc(-c2cccs2)n1Cc1ccco1	23µM*	26	-3%	?	-29	-4
CN1C(=O)[C@@H]2[C@@H]3C[C@@H]([C@H]4ON=C(c5ccc(Cl)cc5)[C@@H]34)[C@@H]2C1=O	?	0	4%	-12%	-5	1
C[C@]1(Cn2ccnn2)[C@H](C(=O)O)N2C(=O)C[C@H]2S1(=O)=O	-15%	/	/	7%	/	4
CCC(C)(C)n1nnnc1C(c1ccc2ncccc2c1)N1CCCC(C)C1 (configuration not stated)	11µM*	-26	-1%	-22%	-18	3
COc1cc(-c2nnco2)cc(OC)c1OC	9%	18	/	-7%	5	10
C(=C\c1cc(/C=C/c2ccccc2)ncn1)/c1ccccc1	-14%	2	35µM*	-6%	10	-5
O=c1cc(-c2ccncc2)oc2ccccc12	?	-18	-1%	-30%	-77*	-1

Bioassay records from PubChem.
